In PubChem BioAssay (Tox21):
Several values for one entry are separate records, joined by “and”; a condition that tells them apart may be missing. Equal entries are not always repeated. Results filed as inconclusive are left out. Where a call stands in place of a potency, no number is given. More than one record can exist for a structure, and the calls need not agree. Activity calls are given as the source filed them. Calls follow the shape of the dose curve; as a rule, active = well fitted inhibition curve with a large enough effect in the repeat runs; inconclusive = weak or mixed curves; inactive = flat fitted curve, though single readings scatter.

Biological target: Voltage-gated inwardly rectifying potassium channel KCNH2 (Homo sapiens) (UniProt Q12809)
Sequence (Q12809 whole entry, looked up): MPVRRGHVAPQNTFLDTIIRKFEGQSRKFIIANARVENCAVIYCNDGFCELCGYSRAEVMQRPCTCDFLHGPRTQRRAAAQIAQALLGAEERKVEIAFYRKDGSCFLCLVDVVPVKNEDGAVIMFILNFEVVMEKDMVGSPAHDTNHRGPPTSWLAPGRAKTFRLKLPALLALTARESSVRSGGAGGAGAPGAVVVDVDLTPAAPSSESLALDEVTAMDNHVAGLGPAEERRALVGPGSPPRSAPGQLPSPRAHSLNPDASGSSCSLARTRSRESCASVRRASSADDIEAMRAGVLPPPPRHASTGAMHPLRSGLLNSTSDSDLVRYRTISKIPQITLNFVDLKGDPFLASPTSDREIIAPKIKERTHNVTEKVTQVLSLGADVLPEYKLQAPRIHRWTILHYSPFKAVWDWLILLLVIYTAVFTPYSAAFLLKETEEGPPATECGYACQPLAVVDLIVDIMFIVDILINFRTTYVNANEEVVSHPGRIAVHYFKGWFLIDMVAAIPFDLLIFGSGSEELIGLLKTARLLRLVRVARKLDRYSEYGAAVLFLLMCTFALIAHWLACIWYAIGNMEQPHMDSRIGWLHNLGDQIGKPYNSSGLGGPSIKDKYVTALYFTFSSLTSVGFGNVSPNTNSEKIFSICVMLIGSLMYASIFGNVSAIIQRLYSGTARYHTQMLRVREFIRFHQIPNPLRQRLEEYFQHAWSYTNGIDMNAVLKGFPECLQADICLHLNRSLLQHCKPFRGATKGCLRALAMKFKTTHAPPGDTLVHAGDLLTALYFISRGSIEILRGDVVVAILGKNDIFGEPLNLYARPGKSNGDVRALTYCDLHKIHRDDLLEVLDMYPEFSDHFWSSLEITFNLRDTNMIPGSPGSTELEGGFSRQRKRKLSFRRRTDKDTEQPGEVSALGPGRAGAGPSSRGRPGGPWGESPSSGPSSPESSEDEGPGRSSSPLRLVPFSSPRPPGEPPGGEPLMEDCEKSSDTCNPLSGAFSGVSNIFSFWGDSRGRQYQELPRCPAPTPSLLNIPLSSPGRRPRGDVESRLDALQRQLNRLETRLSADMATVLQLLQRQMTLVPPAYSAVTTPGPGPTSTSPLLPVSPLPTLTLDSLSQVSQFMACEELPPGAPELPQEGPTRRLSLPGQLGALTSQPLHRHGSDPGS
Assay: Human Ether-a-go-go-Related Gene (hERG) channel small molecule antagonists: fluorescence cell-based qHTS assay (AID 1671200); also: nearly all actives have a fitted effect of over 50% in size
Settings: hERG-U2OS cells, FluxOR thallium flux fluorescence; series mostly up to 76.8 µM
Excerpt: National Center for Advancing Translational Sciences [NCATS]
U.S. Environmental Protection Agency [EPA]
National Institutes of Environmental Health Sciences [NIEHS]
National Toxicology Program [NTP]
U.S. Food and Drug Administration [FDA]
Mutations in the hERG channel cause Long QT (LQT) syndrome. LQT syndrome is a cardiac disorder which can cause ventricle arrhythmia and sudden death. Additionally, compounds which block the hERG channel can cause acquired LQT syndrome. Several FDA approved drugs have been removed from the market due to their hERG blocking activity. A cell-based hERG channel inhibition assay can be used to screen chemical compounds that inhibit hERG channel. This assay measures hERG channel activity using thallium ions as surrogate ions to measure potassium into the cells.
Tox21 Assay Protocol Summary:
hERG-U2OS cells were resuspended in culture medium and dispensed into 1536-well, black wall/clear-bottom plates at 1000cells/well/3uL using a Multidrop Combi dispenser (Thermo Fisher, Waltham, MA). After plates were incubated at 37 C overnight, 3 uL of Loading Buffer provided by FluxOR II Potassium Ion Channel Assay kit (Thermo, Carlsbad, CA) was added to each well. The assay plates were then incubated at room temperature in the dark for 1h. […] After the assay plates were incubated at room temperature for 10 min, 1 uL of Stimulus Buffer provided by FluxOR II Potassium Ion Channel Assay kit was added into each well and fluorescence intensity (480nm excitation/540nm emission) was continuously measured for 2 min at 1 second intervals using a Functional Drug Screening System (FDSS) 7000EX kinetic plate reader (Hamamatsu, Japan).
Potency is read from the fitted curve at half-maximal effect.

Question: With O=C(O)C(Cl)Cl as the compound, how does the Potency read?
Answer: inactive

Question: Which Potency does the source give for CCCCn1cc[n+](C)c1 here?
Answer: inactive

Question: With CNC as the compound, how does the Potency read?
Answer: inactive

Question: For COc1ccc(N)cc1, which Potency is on record?
Answer: inactive

Question: Which Potency does the source give for O=C(O)c1ccccc1O here?
Answer: inactive

Question: How did the Potency turn out when Oc1cccc2cccnc12 was run?
Answer: inactive

Question: For CCCC[N+]1(C)CCCCC1, which Potency is on record?
Answer: inactive

Question: With CCOP(=S)(OCC)Oc1ccc2c(C)c(Cl)c(=O)oc2c1 as the compound, how does the Potency read?
Answer: 22.1 µM (active) and inactive

Question: Which Potency does the source give for CCNc1nc(Cl)nc(NCC)n1 here?
Answer: inactive

Question: For Nc1ccc(-c2ccc(N)c(Cl)c2)cc1Cl, which Potency is on record?
Answer: inactive

Question: Which Potency does the source give for O=C(O)CCl here?
Answer: inactive

Question: With CCCCCCCCCCCCOS(=O)(=O)O as the compound, how does the Potency read?
Answer: inactive

Question: For Cc1cc(Cl)ccc1N, which Potency is on record?
Answer: inactive

Question: Which Potency does the source give for O=c1[nH]c(=O)n(Cl)c(=O)n1Cl here?
Answer: inactive

Question: With Cc1cc(Cl)ccc1OCC(=O)O as the compound, how does the Potency read?
Answer: inactive

Question: With OCCOc1ccccc1 as the compound, how does the Potency read?
Answer: inactive

Question: For CCCC[n+]1ccc(C)cc1, which Potency is on record?
Answer: inactive

Question: With COP(=O)(OC)C(O)C(Cl)(Cl)Cl (stereo not given) as the compound, how does the Potency read?
Answer: inactive

Question: How did the Potency turn out when CCC(=O)C(CC(C)N(C)C)(c1ccccc1)c1ccccc1 (stereo not given) was run?
Answer: 43.8 µM (active)

Question: How did the Potency turn out when CCC[N+]1(C)CCCCC1 was run?
Answer: inactive

Question: How did the Potency turn out when Nc1ccc(-c2ccc(N)cc2)cc1 was run?
Answer: inactive

Question: With Oc1ccccc1-c1ccccc1 as the compound, how does the Potency read?
Answer: inactive

Question: How did the Potency turn out when O=[N+]([O-])c1ccccc1O was run?
Answer: inactive

Question: With CCCCn1cc[n+](C)c1C as the compound, how does the Potency read?
Answer: inactive

Question: How did the Potency turn out when CCCCCCCCn1cc[n+](C)c1 was run?
Answer: 17.3 µM (active) and 21.9 µM (active) and 22.1 µM (active)

Question: With N#CS as the compound, how does the Potency read?
Answer: inactive

Question: With Cc1cc(-c2ccc(N)c(C)c2)ccc1N as the compound, how does the Potency read?
Answer: inactive

Question: COP(=O)(OC)OC=C(Cl)Cl was tested. Which Potency did it give?
Answer: inactive

Question: Which Potency does the source give for CCCCCCCCCCCC(=O)O here?
Answer: inactive

Question: Nc1ccc(Cl)cc1 was tested. Which Potency did it give?
Answer: inactive

Question: With CCCCCCCCCCCCCC[P+](CCCCCC)(CCCCCC)CCCCCC as the compound, how does the Potency read?
Answer: 552 nM (active) and 349 nM (active) and 691 nM (active)

Question: How did the Potency turn out when O=S(=O)(O)O was run?
Answer: inactive

Question: Which Potency does the source give for Nc1ccccc1 here?
Answer: inactive

Question: With CCCC[n+]1cccc(C)c1 as the compound, how does the Potency read?
Answer: inactive

Question: CC(=O)O was tested. Which Potency did it give?
Answer: inactive

Question: COCC(=O)N(c1c(C)cccc1C)C(C)C(=O)OC (stereo not given) was tested. Which Potency did it give?
Answer: inactive

Question: With CCn1cc[n+](C)c1C as the compound, how does the Potency read?
Answer: inactive

Question: Which Potency does the source give for O=C(O)CC(O)(CC(=O)O)C(=O)O here?
Answer: inactive

Question: O=C(O)c1nc(Cl)ccc1Cl was tested. Which Potency did it give?
Answer: inactive

Question: For CCCCCCn1cc[n+](C)c1, which Potency is on record?
Answer: inactive
